Holding throughout (set-up): scale not given: direction of the effect not stated beside the values
Experiment [1] concerns the target Protein translocase subunit SecA (Escherichia coli (strain K12)) (UniProt P10408). The experiment can be described thus: Assay to Identify E. coli SecA ATPase Inhibitors. The format is functional. Conditions: 30 µM.
In experiment [2] the target is T1, Ubiquitin-activating enzyme e1, putative (Leishmania donovani (strain BPK282A1)) (UniProt E9BSI1).
T1 sequence (whole entry): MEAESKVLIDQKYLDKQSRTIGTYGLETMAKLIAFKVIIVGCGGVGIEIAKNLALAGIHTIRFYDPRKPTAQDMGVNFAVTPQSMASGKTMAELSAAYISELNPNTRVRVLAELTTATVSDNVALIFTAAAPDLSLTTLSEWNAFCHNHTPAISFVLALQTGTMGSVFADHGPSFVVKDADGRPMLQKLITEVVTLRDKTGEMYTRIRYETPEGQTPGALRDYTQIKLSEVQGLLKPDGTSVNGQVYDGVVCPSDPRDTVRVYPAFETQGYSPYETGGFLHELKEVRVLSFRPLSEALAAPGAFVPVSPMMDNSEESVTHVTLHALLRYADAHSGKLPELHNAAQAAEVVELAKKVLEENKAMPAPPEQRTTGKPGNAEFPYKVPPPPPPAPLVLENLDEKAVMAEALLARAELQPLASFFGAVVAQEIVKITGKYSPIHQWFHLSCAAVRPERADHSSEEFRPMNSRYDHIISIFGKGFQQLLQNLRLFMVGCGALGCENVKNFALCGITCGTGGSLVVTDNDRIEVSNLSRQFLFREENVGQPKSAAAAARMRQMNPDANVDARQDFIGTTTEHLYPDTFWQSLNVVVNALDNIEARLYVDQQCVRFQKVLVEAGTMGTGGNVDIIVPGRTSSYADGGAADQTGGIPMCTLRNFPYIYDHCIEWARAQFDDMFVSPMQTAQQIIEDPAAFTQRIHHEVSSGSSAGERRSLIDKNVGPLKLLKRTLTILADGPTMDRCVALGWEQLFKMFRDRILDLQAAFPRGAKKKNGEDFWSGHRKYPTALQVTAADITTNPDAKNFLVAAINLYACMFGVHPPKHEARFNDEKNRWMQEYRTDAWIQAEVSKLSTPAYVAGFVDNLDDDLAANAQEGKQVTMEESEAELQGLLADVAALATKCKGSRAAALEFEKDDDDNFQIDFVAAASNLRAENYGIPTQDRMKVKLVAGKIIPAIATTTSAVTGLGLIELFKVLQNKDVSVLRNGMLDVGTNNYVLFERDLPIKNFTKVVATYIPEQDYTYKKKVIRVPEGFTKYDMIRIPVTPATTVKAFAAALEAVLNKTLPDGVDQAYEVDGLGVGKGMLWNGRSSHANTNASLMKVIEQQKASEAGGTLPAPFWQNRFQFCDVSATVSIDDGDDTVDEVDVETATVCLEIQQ
The experiment is described as follows: Leishmania donovani Ubiquitin Activating Enzyme (LdE1). The following applies: 30 µM. Format: functional.

For experiment [3], the target named is AMP-activated protein kinase, AMPK (Homo sapiens) (UniProt P54646+O43741+P54619+Q9UGJ0+Q9Y478+Q13131+Q9UGI9). The experiment is described as follows: AMP-dependent Kinase enzyme assay. An in vitro enzyme assay that detects ADP turnover that is directly proportional to AMPK activity. This uses naive AMPK that is activated during the assay with MK-8722. Conditions: 30 µM. The format is functional.

Experiment [4] deals with Sialic acid-binding Ig-like lectin 9 (Homo sapiens) (UniProt Q9Y336). The experiment is described as follows: Hs-Siglec9 ALPHAscreen SOP 20170721. Conditions: 10 µM.
Sialic acid-binding Ig-like lectin 9 (Homo sapiens), sequence (Q9Y336 whole entry): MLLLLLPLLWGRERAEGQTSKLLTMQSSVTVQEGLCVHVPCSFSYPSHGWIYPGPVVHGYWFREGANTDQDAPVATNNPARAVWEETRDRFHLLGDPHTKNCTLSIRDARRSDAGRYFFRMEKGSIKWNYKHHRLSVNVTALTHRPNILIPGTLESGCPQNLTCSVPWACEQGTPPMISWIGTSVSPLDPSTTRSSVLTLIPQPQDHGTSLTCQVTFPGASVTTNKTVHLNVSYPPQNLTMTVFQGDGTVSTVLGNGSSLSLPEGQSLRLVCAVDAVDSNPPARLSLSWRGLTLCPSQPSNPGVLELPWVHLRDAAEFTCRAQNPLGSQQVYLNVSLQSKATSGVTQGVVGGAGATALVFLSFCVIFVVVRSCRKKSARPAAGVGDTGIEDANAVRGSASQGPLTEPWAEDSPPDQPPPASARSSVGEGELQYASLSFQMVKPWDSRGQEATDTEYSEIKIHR
For the next experiment, the system named is Trypanosoma cruzi. The experiment is described as follows: Trypanosoma cruzi phosphomannomutase and mannose-1-phosphate guanylyltransferase assay. Format: functional. The following applies: 10 µM.
Experiment [5] addresses T2, Arginase-2, mitochondrial (Homo sapiens) (UniProt P78540).
T2 sequence (whole entry): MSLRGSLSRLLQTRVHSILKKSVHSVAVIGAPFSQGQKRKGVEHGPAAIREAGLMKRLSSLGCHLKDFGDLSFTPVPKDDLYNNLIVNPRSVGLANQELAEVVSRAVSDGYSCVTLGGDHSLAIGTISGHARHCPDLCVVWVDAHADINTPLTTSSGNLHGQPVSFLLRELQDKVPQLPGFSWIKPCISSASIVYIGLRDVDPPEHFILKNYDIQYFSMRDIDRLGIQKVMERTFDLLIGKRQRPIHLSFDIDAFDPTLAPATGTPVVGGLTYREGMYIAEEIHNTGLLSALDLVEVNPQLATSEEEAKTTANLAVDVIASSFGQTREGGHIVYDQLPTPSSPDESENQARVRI
The experiment can be described thus: in vitro enzyme assay to detect the production of urea directly proportional to the activity of Arginase II. Further: in the data most compounds retested in dose-response had high values. The format is functional. Conditions: 33.3 µM.

Experiment [6] deals with T3, Proteasome subunit beta (Trypanosoma cruzi) (UniProt O96673).
T3 sequence (whole entry): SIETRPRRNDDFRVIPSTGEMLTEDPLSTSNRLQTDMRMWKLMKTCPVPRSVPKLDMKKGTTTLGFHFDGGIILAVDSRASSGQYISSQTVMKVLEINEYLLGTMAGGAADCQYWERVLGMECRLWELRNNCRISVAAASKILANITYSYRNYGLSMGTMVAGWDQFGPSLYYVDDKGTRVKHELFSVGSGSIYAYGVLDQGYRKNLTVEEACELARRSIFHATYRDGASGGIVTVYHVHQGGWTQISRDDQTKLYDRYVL
The experiment is described as follows: Trypanosoma cruzi proteasome chymotrypsin-like activity (TcProtChymo) assay. Further: in the data most compounds retested in dose-response had high values. Format: functional. The following applies: 9.37 µM.

A further experiment is filed under the species Homo sapiens. The experiment can be described thus: To identify inhibition of the IFN signalling (Jak-Stat) pathway via expression of an eGFP reporter gene under the control of an IFN-stimulated response element (ISRE) containing MxA promoter. Format: functional. Conditions: 30 µM. In general terms: Reporter assays use an easily measured gene product as a stand-in for the process of interest.

The target of experiment [7] is T4, Tyrosyl-tRNA synthetase, putative (Trypanosoma cruzi (strain CL Brener)) (UniProt Q4DSP6).
T4 sequence (whole entry): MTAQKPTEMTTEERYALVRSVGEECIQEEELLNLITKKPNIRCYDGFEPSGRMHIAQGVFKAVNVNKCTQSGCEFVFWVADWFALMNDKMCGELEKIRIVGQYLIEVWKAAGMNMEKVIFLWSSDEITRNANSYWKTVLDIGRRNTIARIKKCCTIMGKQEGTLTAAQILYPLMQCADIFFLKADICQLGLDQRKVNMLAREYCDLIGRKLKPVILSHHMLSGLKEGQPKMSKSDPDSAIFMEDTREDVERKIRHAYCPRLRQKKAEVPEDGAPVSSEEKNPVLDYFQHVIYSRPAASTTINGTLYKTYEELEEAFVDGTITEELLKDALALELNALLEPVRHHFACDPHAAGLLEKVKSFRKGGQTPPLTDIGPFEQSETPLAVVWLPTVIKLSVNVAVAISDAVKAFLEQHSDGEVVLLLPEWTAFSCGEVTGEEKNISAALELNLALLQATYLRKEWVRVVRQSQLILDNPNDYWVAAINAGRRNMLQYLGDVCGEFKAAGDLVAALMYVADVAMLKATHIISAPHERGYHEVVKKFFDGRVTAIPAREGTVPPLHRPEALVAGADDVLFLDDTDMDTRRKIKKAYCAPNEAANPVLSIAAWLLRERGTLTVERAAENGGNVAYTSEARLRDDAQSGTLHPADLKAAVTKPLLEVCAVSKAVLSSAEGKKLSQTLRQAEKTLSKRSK
The experiment can be described thus: Trypanosoma cruzi tyrosyl tRNA synthetase (TcYRS) _High Tyrosine SOP. Further: in the data most compounds retested in dose-response had high values. Format: functional. The following applies: 30 µM.

Experiment [8] has as its target T4, Tyrosyl-tRNA synthetase, putative (Trypanosoma cruzi (strain CL Brener)). The experiment is described as follows: Trypanosoma cruzi tyrosyl tRNA synthetase (TcYRS) SOP. The following applies: 30 µM. The format is functional.
Experiment [9] has as its target Chromo domain-containing protein 1 (Saccharomyces cerevisiae (strain ATCC 204508 / S288c) (Baker's yeast)) (UniProt P32657). The experiment is described as follows: ScCHD-1 Enzyme Inhibition Assay. Further: in the data most compounds retested in dose-response had high values. Conditions: 30 µM. The format is functional.

For some of these results: Entries with a potency or affinity are not part of this list.

Protein translocase subunit SecA (Escherichia coli (strain K12)), sequence (P10408 whole entry): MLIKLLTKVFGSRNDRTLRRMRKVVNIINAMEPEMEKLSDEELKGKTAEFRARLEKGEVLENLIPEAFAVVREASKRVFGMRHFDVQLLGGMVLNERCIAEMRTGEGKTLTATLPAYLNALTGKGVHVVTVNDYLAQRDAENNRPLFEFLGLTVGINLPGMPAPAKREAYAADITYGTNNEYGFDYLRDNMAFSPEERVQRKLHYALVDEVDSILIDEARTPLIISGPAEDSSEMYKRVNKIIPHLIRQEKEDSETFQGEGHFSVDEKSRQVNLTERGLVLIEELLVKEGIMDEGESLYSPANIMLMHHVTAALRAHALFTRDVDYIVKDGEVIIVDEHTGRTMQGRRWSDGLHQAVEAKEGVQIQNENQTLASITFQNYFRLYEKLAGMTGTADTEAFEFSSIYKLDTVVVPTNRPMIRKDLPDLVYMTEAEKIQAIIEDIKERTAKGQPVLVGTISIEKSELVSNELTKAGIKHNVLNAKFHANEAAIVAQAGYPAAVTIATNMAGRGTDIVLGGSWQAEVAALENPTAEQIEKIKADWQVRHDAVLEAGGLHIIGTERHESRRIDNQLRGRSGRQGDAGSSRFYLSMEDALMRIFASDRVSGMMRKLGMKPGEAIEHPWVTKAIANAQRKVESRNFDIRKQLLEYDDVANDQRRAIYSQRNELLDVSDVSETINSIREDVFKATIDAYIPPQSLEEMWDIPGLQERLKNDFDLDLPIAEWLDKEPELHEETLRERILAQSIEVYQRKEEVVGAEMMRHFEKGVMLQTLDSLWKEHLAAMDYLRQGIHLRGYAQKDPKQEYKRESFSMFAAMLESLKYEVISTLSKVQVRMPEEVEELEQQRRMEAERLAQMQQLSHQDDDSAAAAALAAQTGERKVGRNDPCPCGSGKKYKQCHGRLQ
Chromo domain-containing protein 1 (Saccharomyces cerevisiae (strain ATCC 204508 / S288c) (Baker's yeast)), sequence (P32657 whole entry, the tested form may be a part): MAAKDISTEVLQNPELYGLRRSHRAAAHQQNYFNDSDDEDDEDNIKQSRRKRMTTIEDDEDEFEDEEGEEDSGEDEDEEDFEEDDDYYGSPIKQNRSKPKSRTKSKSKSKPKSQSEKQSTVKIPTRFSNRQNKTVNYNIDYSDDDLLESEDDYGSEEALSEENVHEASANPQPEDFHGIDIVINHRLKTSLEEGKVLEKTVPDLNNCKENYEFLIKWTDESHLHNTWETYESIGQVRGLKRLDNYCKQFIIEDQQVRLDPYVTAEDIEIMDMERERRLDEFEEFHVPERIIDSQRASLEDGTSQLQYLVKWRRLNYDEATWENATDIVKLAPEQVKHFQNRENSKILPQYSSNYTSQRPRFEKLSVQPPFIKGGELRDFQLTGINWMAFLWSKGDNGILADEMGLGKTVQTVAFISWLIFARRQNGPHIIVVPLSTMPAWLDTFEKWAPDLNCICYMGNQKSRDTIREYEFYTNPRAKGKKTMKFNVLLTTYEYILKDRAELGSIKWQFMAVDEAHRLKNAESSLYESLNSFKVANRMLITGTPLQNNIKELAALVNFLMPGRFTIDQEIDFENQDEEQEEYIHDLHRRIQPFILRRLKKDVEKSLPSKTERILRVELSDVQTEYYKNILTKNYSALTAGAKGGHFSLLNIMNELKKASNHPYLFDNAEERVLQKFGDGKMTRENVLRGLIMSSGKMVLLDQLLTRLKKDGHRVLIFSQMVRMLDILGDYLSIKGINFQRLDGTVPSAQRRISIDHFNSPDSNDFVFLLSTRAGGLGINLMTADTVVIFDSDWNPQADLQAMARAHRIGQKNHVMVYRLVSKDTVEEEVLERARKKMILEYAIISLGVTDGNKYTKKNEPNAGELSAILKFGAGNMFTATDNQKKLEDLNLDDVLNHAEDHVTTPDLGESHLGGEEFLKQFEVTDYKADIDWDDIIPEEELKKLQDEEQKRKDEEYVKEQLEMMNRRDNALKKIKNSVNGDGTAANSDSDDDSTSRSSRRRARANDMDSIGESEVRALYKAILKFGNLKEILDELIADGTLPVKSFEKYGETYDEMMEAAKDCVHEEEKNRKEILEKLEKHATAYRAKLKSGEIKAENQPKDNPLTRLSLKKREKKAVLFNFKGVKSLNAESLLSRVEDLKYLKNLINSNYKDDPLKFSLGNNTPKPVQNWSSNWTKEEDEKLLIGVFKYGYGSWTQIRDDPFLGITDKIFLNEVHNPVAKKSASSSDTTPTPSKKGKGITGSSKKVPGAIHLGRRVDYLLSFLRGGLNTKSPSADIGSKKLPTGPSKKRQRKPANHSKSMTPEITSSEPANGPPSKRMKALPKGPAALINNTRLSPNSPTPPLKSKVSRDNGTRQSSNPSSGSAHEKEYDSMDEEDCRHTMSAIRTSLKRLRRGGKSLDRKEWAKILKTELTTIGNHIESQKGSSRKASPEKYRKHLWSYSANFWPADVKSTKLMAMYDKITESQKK

Consider `O=C(NCC1CCN(Cc2ccsc2)CC1)NC1CC1`, for which the Percent Effect in experiment [1] was 1.05%; in [2] it was 7.79%; in [3] it was 2.27%; in experiment [4], -0.902%; in the experiment with Trypanosoma cruzi it was -5.62%; in [5], 14.8%. Further, the Percent Effect in [6] was 17.2%; in the experiment listed under Homo sapiens it was 10.3%; in [7], 2.12%; in experiment [8] it was 6.41%; in [9] it was -5.17%.

`CCc1nnc(CN(C)c2nc(C(C)C)nc3c2cnn3C)o1`: the Percent Effect in experiment [1] is 3.23%; in experiment [2], 4.17%; in experiment [3] it was 6.88%; in experiment [4], -0.661%; in the experiment on Trypanosoma cruzi it was -3.6%; in experiment [5], 2.21%. Further, the Percent Effect in experiment [6] is 16.8%; in the experiment listed under Homo sapiens, -1.37%; in [7] it was -2.1%; in experiment [8], 2.56%; in [9], 1.23%.

As to `CN(C)S(=O)(=O)N1C[C@H](Oc2cccnc2)[C@H]2OCCC[C@H]21`, the Percent Effect was -5.31% in experiment [1]; 5.2% in [2]; 74% in [3]; -1.91% in experiment [4]; -0.69% in the experiment on Trypanosoma cruzi; -4.52% in [5]. Also, the Percent Effect was 3.65% in experiment [6]; 10.9% in the experiment listed under Homo sapiens; 0% in [7]; -1.28% in experiment [8]; -8.75% in [9].

As for `CC(=O)N1CCCN(C(=O)NCCc2cc(Cl)cc(Cl)c2)CC1`, the Percent Effect in [1] is -3.3%; in [2] it was -8.86%; in [3], 10.6%; in experiment [4], 0.0308%; in the experiment on Trypanosoma cruzi, -2.77%; in experiment [5], 7.1%. For the same compound, the Percent Effect in experiment [6] was 1.54%; in the experiment filed under Homo sapiens it was 13.1%; in experiment [7], 0%; in experiment [8], 2.53%; in [9], -17.6%.

Consider `COc1cc(CNC2CCCc3c2cnn3C)cc(OC)c1` (stereo unspecified), for which the Percent Effect in experiment [1] was -5.5%; in experiment [2], 8.11%; in [3], 139%; in [4], 9.27%; in the experiment with Trypanosoma cruzi, 1.6%; in experiment [5], -3.61%. Further, the Percent Effect in experiment [6] was -1.44%; in the experiment filed under Homo sapiens it was 2.92%; in experiment [7], 5.42%; in [8] it was 3.7%; in experiment [9], -10%.

As for `CN(Cc1ccccc1)C1(C(=O)O)Cc2ccccc2C1`, the Percent Effect was -3.87% in [1]; 2.67% in experiment [2]; -2.42% in experiment [3]; 1.78% in [4]; -3.6% in the experiment with Trypanosoma cruzi; 3.12% in experiment [5]. In addition, the Percent Effect is 12.9% in experiment [6]; 5.79% in the experiment filed under Homo sapiens; 2.73% in experiment [7]; 8.64% in experiment [8]; -5.27% in [9].

Consider `Cc1ccc(CN2CC(C(=O)Nc3ccccc3)C3(CCOCC3)C2)s1` (stereo unspecified), for which the Percent Effect is -2.15% in experiment [1]; 8% in experiment [2]; -1.41% in experiment [3]; 0.774% in [4]; -0.579% with Trypanosoma cruzi; -44.3% in experiment [5]. Also, the Percent Effect was 11.4% in experiment [6]; -5.53% in the experiment listed under Homo sapiens; 3.12% in [7]; 25% in [8]; -6.22% in experiment [9].

With `CCN(CC)c1ccc(NS(=O)(=O)c2cnn(C)c2)cn1`, the Percent Effect in experiment [1] was -1.96%; in [2], 16.4%; in experiment [3], -5.27%; in experiment [4], 6.69%; in the experiment on Trypanosoma cruzi, 8.33%; in [5] it was -6.39%. Moreover, the Percent Effect was 8.48% in experiment [6]; 0.142% in the experiment listed under Homo sapiens; 6.25% in [7]; 13.6% in experiment [8]; -5.08% in [9].

As to `Cc1cnn(C2CN(CC(O)c3ccc4c(c3)OCCO4)C2)c1` (stereo unspecified), the Percent Effect in experiment [1] is -0.511%; in experiment [2], -24%; in experiment [3], -2.25%; in experiment [4], -4.57%; in the experiment on Trypanosoma cruzi it was -0.292%; in experiment [5] it was 0%. For the same compound, the Percent Effect in experiment [6] is 7.5%; in the experiment listed under Homo sapiens it was 10.6%; in [7], 13.7%; in experiment [8], 13.6%; in [9] it was -6.83%.

Turning to `CC1(C)CC(N(Cc2ccccc2)Cc2cccnc2)CC(C)(C)N1`, the Percent Effect in experiment [1] was -8.83%; in [2], 17.6%; in experiment [3] it was -4.84%; in experiment [4], 9.22%; in the experiment with Trypanosoma cruzi, 5.73%; in experiment [5], -6.73%. For the same compound, the Percent Effect is 7.8% in experiment [6]; -4.57% in the experiment listed under Homo sapiens; 6.45% in [7]; 9.09% in experiment [8]; -29.8% in experiment [9].

`Cc1nc(COC[C@]23COC[C@H]2CN(Cc2ccoc2)C3)cs1`: the Percent Effect is -4.99% in experiment [1]; 0% in experiment [2]; -4.16% in [3]; 13.2% in experiment [4]; 6.94% in the experiment on Trypanosoma cruzi; 0.248% in experiment [5]. Further, the Percent Effect in experiment [6] is -2.49%; in the experiment filed under Homo sapiens it was -33.4%; in experiment [7], 3.23%; in experiment [8], 11.1%; in experiment [9], -1.94%.
